# Data: the supplement of paper PMC8728848
# Many of the other results were omitted from the sample, so the strongest signals are more common in it than they were.
# Key:
# Test in all cases: glycan array binding signal (z-score within array); higher = stronger binding
# Settings in all cases: glycan notation: IUPAC condensed, linker removed
# [1] = target: Fuc(a1-2)Gal(b1-3)GalNAc(a1-3)[Fuc(a1-2)]Gal(b1-4)GlcNAc
# Summary of the method: (§1)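 From the Consortium for Functional Glycomics database, 3228 arrays were curated, keeping only those whose protein sequence was available. Binding is given as a within-array Z-score averaged across arrays sharing a protein sequence and across linkers. Negative Z-scores can be read as non-binding.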
# [2] = target: Fuc(a1-2)Gal(b1-3)GlcNAc(b1-2)Man(a1-3)[Fuc(a1-2)Gal(b1-3)GlcNAc(b1-2)Man(a1-6)]Man(b1-4)GlcNAc(b1-4)[Fuc(a1-6)]GlcNAc
# Summary of the method: as §1
# [3] = target: Fuc(a1-2)Gal(b1-3)[Fuc(a1-4)]GlcNAc(b1-2)Man(a1-3)[Fuc(a1-2)Gal(b1-3)[Fuc(a1-4)]GlcNAc(b1-2)Man(a1-3)]Man(b1-4)GlcNAc(b1-4)GlcNAc
# Summary of the method: as §1
# [4] = target: Fuc(a1-2)Gal(b1-3)[Fuc(a1-4)]GlcNAc(b1-2)Man(a1-3)[Fuc(a1-2)Gal(b1-3)[Fuc(a1-4)]GlcNAc(b1-2)Man(a1-6)]Man(b1-4)GlcNAc(b1-4)[Fuc(a1-6)]GlcNAc(b1-4)[Fuc(a1-6)]GlcNAc
# Summary of the method: as §1
# [5] = target: Fuc(a1-2)Gal(b1-4)Glc
# Summary of the method: as §1
# [6] = target: Fuc(a1-2)Gal(b1-4)GlcNAc(b1-3)GalNAc
# Summary of the method: as §1
# [7] = target: Fuc(a1-2)Gal(b1-4)GlcNAc(b1-6)GalNAc
# Summary of the method: as §1
# [8] = target: Fuc(a1-2)[GalNAc(a1-3)]Gal(b1-3)GlcNAc(b1-3)GalNAc
# Summary of the method: as §1
# [9] = target: Fuc(a1-2)[GalNAc(a1-3)]Gal(b1-4)GlcNAc(b1-2)Man(a1-3)[Fuc(a1-2)[GalNAc(a1-3)]Gal(b1-4)GlcNAc(b1-2)Man(a1-6)]Man(b1-4)GlcNAc(b1-4)GlcNAc
# Summary of the method: as §1
# [10] = target: Fuc(a1-2)[GalNAc(a1-3)]Gal(b1-4)[Fuc(a1-3)]GlcNAc(b1-3)GalNAc
# Summary of the method: as §1
# [11] = target: Fuc(a1-2)[GalNAc(a1-4)]Gal(b1-4)GlcNAc
# Summary of the method: as §1
# [12] = target: Fuc(a1-3)[Gal(b1-4)]GlcNAc(b1-2)Man
# Summary of the method: as §1
# [13] = target: Gal(a1-3)[Gal(a1-4)]Gal(b1-4)GlcNAc
# Summary of the method: as §1
# [14] = target: Gal(a1-4)Gal(b1-4)GlcNAc
# Summary of the method: as §1
# [15] = target: Gal(a1-6)Glc
# Summary of the method: as §1
# [16] = target: Gal(b1-3)GalNAc(a1-3)[Fuc(a1-2)]Gal(b1-4)GlcNAc
# Summary of the method: as §1
# [17] = target: Gal(b1-3)GlcNAc(b1-2)Man(a1-3)[Gal(b1-3)GlcNAc(b1-2)Man(a1-6)]Man(b1-4)GlcNAc(b1-4)GlcNAc
# Summary of the method: as §1
# [18] = target: Gal(b1-3)GlcNAc(b1-3)Gal(b1-4)GlcNAc(b1-2)[Gal(b1-3)GlcNAc(b1-3)Gal(b1-4)GlcNAc(b1-6)]Man(a1-6)[Gal(b1-3)GlcNAc(b1-3)Gal(b1-4)GlcNAc(b1-2)Man(a1-3)]Man(b1-4)GlcNAc(b1-4)[Fuc(a1-6)]GlcNAc
# Summary of the method: as §1
# [19] = target: Gal(b1-3)GlcNAc6S
# Summary of the method: as §1
# [20] = target: Gal(b1-3)[Fuc(a1-4)]GlcNAc(b1-6)GalNAc
# Summary of the method: as §1
# [21] = target: Gal(b1-4)GlcNAc(b1-2)Man(a1-6)[Man(a1-3)]Man(b1-4)GlcNAc(b1-4)GlcNAc
# Summary of the method: as §1
# [22] = target: Gal(b1-4)GlcNAc(b1-3)Gal(b1-4)GlcNAc
# Summary of the method: as §1
# [23] = target: Gal(b1-4)GlcNAc(b1-3)Gal(b1-4)GlcNAc(b1-2)Man(a1-3)[Gal(b1-4)GlcNAc(b1-3)Gal(b1-4)GlcNAc(b1-2)Man(a1-6)]Man(b1-4)GlcNAc(b1-4)[Fuc(a1-6)]GlcNAc
# Summary of the method: as §1
# [24] = target: Gal(b1-4)GlcNAc(b1-3)Gal(b1-4)GlcNAc(b1-3)Gal(b1-4)GlcNAc(b1-2)[Gal(b1-4)GlcNAc(b1-3)Gal(b1-4)GlcNAc(b1-3)Gal(b1-4)GlcNAc(b1-6)]Man(a1-6)[Gal(b1-4)GlcNAc(b1-3)Gal(b1-4)GlcNAc(b1-3)Gal(b1-4)GlcNAc(b1-2)Man(a1-3)]Man(b1-4)GlcNAc(b1-4)[Fuc(a1-6)]GlcNAc
# Summary of the method: as §1
# [25] = target: Gal(b1-4)GlcNAc(b1-3)Gal(b1-4)GlcNAc(b1-3)Gal(b1-4)GlcNAc(b1-3)Gal(b1-4)GlcNAc(b1-2)Man(a1-3)[Gal(b1-4)GlcNAc(b1-3)Gal(b1-4)GlcNAc(b1-3)Gal(b1-4)GlcNAc(b1-3)Gal(b1-4)GlcNAc(b1-2)Man(a1-6)]Man(b1-4)GlcNAc(b1-4)GlcNAc
# Summary of the method: as §1
# [26] = target: Gal(b1-4)GlcNAc(b1-3)Gal(b1-4)GlcNAc(b1-3)Gal(b1-4)GlcNAc(b1-3)Gal(b1-4)GlcNAc(b1-3)Gal(b1-4)GlcNAc(b1-3)Gal(b1-4)GlcNAc(b1-2)Man(a1-3)[Gal(b1-4)GlcNAc(b1-3)Gal(b1-4)GlcNAc(b1-3)Gal(b1-4)GlcNAc(b1-3)Gal(b1-4)GlcNAc(b1-3)Gal(b1-4)GlcNAc(b1-3)Gal(b1-4)GlcNAc(b1-2)Man(a1-6)]Man(b1-4)GlcNAc(b1-4)GlcNAc
# Summary of the method: as §1
# [27] = target: Gal3S(b1-4)[Fuc(a1-3)]Glc6S
# Summary of the method: as §1
# [28] = target: Gal3S6S(b1-4)GlcNAc
# Summary of the method: as §1
# [29] = target: Gal6S(b1-4)GlcNAc6S
# Summary of the method: as §1
# [30] = target: GlcNAc(a1-4)Gal(b1-4)GlcNAc(b1-3)Gal(b1-4)GlcNAc
# Summary of the method: as §1
# [31] = target: GlcNAc(b1-2)Man(a1-3)[GlcNAc(b1-4)][GlcNAc(b1-2)Man(a1-6)]Man(b1-4)GlcNAc(b1-4)[Fuc(a1-6)]GlcNAc
# Summary of the method: as §1
# [32] = target: GlcNAc(b1-3)Gal(b1-4)GlcNAc(b1-3)Gal(b1-4)GlcNAc(b1-3)Gal(b1-4)GlcNAc(b1-3)Gal(b1-4)GlcNAc(b1-2)Man(a1-3)[GlcNAc(b1-3)Gal(b1-4)GlcNAc(b1-3)Gal(b1-4)GlcNAc(b1-3)Gal(b1-4)GlcNAc(b1-3)Gal(b1-4)GlcNAc(b1-2)Man(a1-6)]Man(b1-4)GlcNAc(b1-4)GlcNAc
# Summary of the method: as §1
# [33] = target: GlcNAc(b1-4)GlcNAc(b1-4)GlcNAc(b1-4)GlcNAc(b1-4)GlcNAc
# Summary of the method: as §1
# [34] = target: Kdn(a2-3)Gal(b1-3)GalNAc
# Summary of the method: as §1
# [35] = target: Neu5Ac(a2-3)Gal(b1-4)GlcNAc(b1-2)[Neu5Ac(a2-3)Gal(b1-4)GlcNAc(b1-4)]Man(a1-3)[GlcNAc(b1-4)][Neu5Ac(a2-3)Gal(b1-4)GlcNAc(b1-4)Man(a1-6)]Man(b1-4)GlcNAc(b1-4)GlcNAc
# Summary of the method: as §1
# [36] = target: Neu5Ac(a2-3)Gal(b1-4)GlcNAc(b1-3)Gal(b1-4)GlcNAc(b1-2)Man(a1-3)[Neu5Ac(a2-3)Gal(b1-4)GlcNAc(b1-3)Gal(b1-4)GlcNAc(b1-2)Man(a1-6)]Man(b1-4)GlcNAc(b1-4)GlcNAc
# Summary of the method: as §1
# [37] = target: Neu5Ac(a2-3)Gal(b1-4)GlcNAc(b1-6)[Neu5Ac(a2-3)Gal(b1-3)]GalNAc
# Summary of the method: as §1
# [38] = target: Neu5Ac(a2-3)Gal(b1-4)[Fuc(a1-3)]GlcNAc6S
# Summary of the method: as §1
# [39] = target: Neu5Ac(a2-3)[GalNAc(b1-4)]Gal(b1-4)GlcNAc
# Summary of the method: as §1
# [40] = target: Neu5Ac(a2-6)Gal(b1-4)GlcNAc(b1-2)Man(a1-6)[Man(a1-3)]Man(b1-4)GlcNAc(b1-4)GlcNAc
# Summary of the method: as §1
# [41] = target: Neu5Ac(a2-6)Gal(b1-4)GlcNAc(b1-3)GalNAc
# Summary of the method: as §1
# [42] = target: Neu5Ac(a2-6)Gal(b1-4)GlcNAc(b1-3)[Neu5Ac(a2-6)Gal(b1-4)GlcNAc(b1-6)]GalNAc
# Summary of the method: as §1
# [43] = target: Neu5Ac(a2-6)GalNAc(b1-4)GlcNAc6S
# Summary of the method: as §1
# [44] = target: Neu5Ac(a2-8)Neu5Ac(a2-3)Gal(b1-4)GlcNAc
# Summary of the method: as §1
# [45] = target: Neu5Ac(a2-8)Neu5Ac(a2-8)Neu5Ac
# Summary of the method: as §1
binder,measurement,setting,value
PX14367B-bvu-516-23-516 (Bacteroides vulgatus) (protein) LDTIPTTYVDAGSVFGKTGDAEKVLNGGWNYLMETFNSYANPGYGAMLRANDAMGSDVVLNSKYGFRTHNEFSAIYGKGGTNTLSWLLAYRVINDCNGVLDNIDAAEGTQADRNRIKGQALALRGFLYLHLASCYSFAIDKDPDAVCAPIYTQSTDETIAAEGKPASSVSEVYAQSINDLEEALELIPETYVRDAKHKIDNEVVLGILSRACLYARQWEKAKTYSDKLLAKDNYLMTESEYKAGFNSVDNKEWIWGHAQTNDQSNASYQFHYLDTTTKGSYYYSFNVDPYFRDLFEDGDYRKEMLFWATDPGADVESAAYVWMRNSKFRFRDIENQLGDIVLMRVAEIYLINAEAKAHLNDPDAINKLNDLKTARGAKTIHTNLSQQDLLETIWLERRKELWGEGFSLIDIIRNQQTVVRNAYPEGPIDYIYTDENGQTHTLKKKTQGHRFFNFPDKSAFCPNSKYYLYRITDSEELANKNLYKDHPKLSIYTK,glycan array binding signal (z-score),[1],-0.284
same,glycan array binding signal (z-score),[2],-0.028
same,glycan array binding signal (z-score),[3],-0.201
same,glycan array binding signal (z-score),[4],-0.237
same,glycan array binding signal (z-score),[5],-0.35
same,glycan array binding signal (z-score),[6],-0.282
same,glycan array binding signal (z-score),[7],-0.204
same,glycan array binding signal (z-score),[8],-0.26
same,glycan array binding signal (z-score),[9],7.56
same,glycan array binding signal (z-score),[10],0.034
same,glycan array binding signal (z-score),[11],4.75
same,glycan array binding signal (z-score),[12],-0.331
same,glycan array binding signal (z-score),[13],5.23
same,glycan array binding signal (z-score),[14],-0.328
same,glycan array binding signal (z-score),[15],-0.252
same,glycan array binding signal (z-score),[16],-0.361
same,glycan array binding signal (z-score),[17],7.76
same,glycan array binding signal (z-score),[18],4.21
same,glycan array binding signal (z-score),[19],-0.243
same,glycan array binding signal (z-score),[20],4.48
same,glycan array binding signal (z-score),[21],4.25
same,glycan array binding signal (z-score),[22],-0.337
same,glycan array binding signal (z-score),[23],0.011
same,glycan array binding signal (z-score),[24],7.91
same,glycan array binding signal (z-score),[25],0.812
same,glycan array binding signal (z-score),[26],7.87
same,glycan array binding signal (z-score),[27],2.87
same,glycan array binding signal (z-score),[28],-0.262
same,glycan array binding signal (z-score),[29],6.08
same,glycan array binding signal (z-score),[30],-0.2
same,glycan array binding signal (z-score),[31],-0.049
same,glycan array binding signal (z-score),[32],-0.276
same,glycan array binding signal (z-score),[33],-0.245
same,glycan array binding signal (z-score),[34],-0.198
same,glycan array binding signal (z-score),[35],-0.262
same,glycan array binding signal (z-score),[36],-0.164
same,glycan array binding signal (z-score),[37],-0.354
same,glycan array binding signal (z-score),[38],-0.354
same,glycan array binding signal (z-score),[39],-0.356
same,glycan array binding signal (z-score),[40],4.55
same,glycan array binding signal (z-score),[41],-0.386
same,glycan array binding signal (z-score),[42],0.372
same,glycan array binding signal (z-score),[43],-0.208
same,glycan array binding signal (z-score),[44],-0.353
same,glycan array binding signal (z-score),[45],-0.342
